# From PubChem BioAssay (Tox21)
# “And” between values parts separate entries of the source, which are not always exact repeats. Identical values can stand only once. Values without a mark were called inactive. Inconclusive results are not listed. Entries that show only a call come without a potency. The source made the active and inactive calls. The call rests on the fitted dose curve; in most records, active means well fitted curve in the direction sought with a large enough effect in the repeat runs; inconclusive means weak or mixed curves; inactive means no such curve, though single readings can be large; an effect the other way counts as inactive or inconclusive.
# How the values were obtained:
# [1] = qHTS RealTime-Glo MT Cell Viability Assay in HEK293 cells - 40 hour (AID 1224874); settings: RealTime-Glo luminescence; max response: hits give low values; further: nearly all actives have a fitted effect of over 50% in size; further: potency means the concentration at half of the fitted maximal effect
# In short: (§1)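 Cells were seeded together with NanoLuc luciferase and a prosubstrate that viable cells reduce to a luciferase substrate. After a 5 h incubation at 37 C/5% CO2, compounds were added and luminescence was measured repeatedly during 40 h of treatment.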
# [2] = A CellTox Green Cytotoxicity Assay to monitor cytotoxicity in HEK293 cells - 24 hour (AID 1224875); further: series mostly up to about 77 µM; nearly all actives have a fitted effect of over 45% in size
# In short: (§2)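 Nonlytic real-time cytotoxicity: HEK293 + CellTox Green reagent plated, 5 h preincubation, pintool compound addition (23 nL in DMSO), 37 C for 40 h, fluorescence measured at successive time points.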
# [3] = A CellTox Green Cytotoxicity Assay to monitor cytotoxicity in HepG2 cells - 16 hour (AID 1224876); further: nearly all actives have a fitted effect of over 45% in size
# In short: (§3)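 Read-out is fluorescence of a cyanine dye excluded from live cells that stains DNA of dead HepG2 cells, with signal proportional to cytotoxicity. Plates were read at 0, 8, 16, 24, 32 and 40 h after compound addition.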
# [4] = qHTS RealTime-Glo MT Cell Viability Assay in HepG2 cells - 32 hour (AID 1224877); further: nearly all actives have a fitted effect of over 55% in size
# In short: (§4)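 Compound treatment began 5 h after plating HepG2 cells (600/well) with NanoLuc luciferase and prosubstrate. Plates stayed at 37 C for 40 h; luminescence was captured at six time points, 0 h through 40 h.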
# [5] = A CellTox Green Cytotoxicity Assay to monitor cytotoxicity in HepG2 cells - 24 hour (AID 1224878); further: nearly all actives have a fitted effect of over 45% in size
# In short: as §3
# [6] = A CellTox Green Cytotoxicity Assay to monitor cytotoxicity in HepG2 cells - 40 hour (AID 1224879); further: nearly all actives have a fitted effect of over 40% in size
# In short: as §3
# [7] = qHTS RealTime-Glo MT Cell Viability Assay in HEK293 cells - 0 hour (AID 1224880); further: top concentration of the series differs between compounds; nearly all actives have a fitted effect of over 45% in size
# In short: as §1
# [8] = A CellTox Green Cytotoxicity Assay to monitor cytotoxicity in HEK293 cells - 32 hour (AID 1224881); further: nearly all actives have a fitted effect of over 40% in size
# In short: as §2
# [9] = A CellTox Green Cytotoxicity Assay to monitor cytotoxicity in HepG2 cells - 0 hour (AID 1224882); further: nearly all actives have a fitted effect of over 35% in size
# In short: as §3
# [10] = A CellTox Green Cytotoxicity Assay to monitor cytotoxicity in HepG2 cells - 32 hour (AID 1224883); further: nearly all actives have a fitted effect of over 50% in size
# In short: as §3
# [11] = A CellTox Green Cytotoxicity Assay to monitor cytotoxicity in HEK293 cells - 8 hour (AID 1224884); further: nearly all actives have a fitted effect of over 35% in size
# In short: as §2
# [12] = qHTS RealTime-Glo MT Cell Viability Assay in HepG2 cells - 16 hour (AID 1224885); further: nearly all actives have a fitted effect of over 50% in size
# In short: as §4
# [13] = qHTS RealTime-Glo MT Cell Viability Assay in HEK293 cells - 24 hour (AID 1224886); further: nearly all actives have a fitted effect of over 50% in size; further: potency means the concentration at half of the fitted maximal effect
# In short: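 Quantitative high-throughput screen of the Tox21 10K library in HEK293: cells and RealTime-Glo reagents plated together, compound added at 5 h, luminescence monitored through 40 h at 37 C.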
# [14] = qHTS RealTime-Glo MT Cell Viability Assay in HEK293 cells - 8 hour (AID 1224887)
# In short: as §1
# [15] = qHTS RealTime-Glo MT Cell Viability Assay in HepG2 cells - 0 hour (AID 1224889); further: nearly all actives have a fitted effect of over 50% in size; further: potency means the concentration at half of the fitted maximal effect
# In short: as §4
# [16] = A CellTox Green Cytotoxicity Assay to monitor cytotoxicity in HepG2 cells - 8 hour (AID 1224890); further: nearly all actives have a fitted effect of over 45% in size
# In short: as §3
# [17] = qHTS assay to identify small molecule antagonists of the androgen receptor (AR) signaling pathway using the MDA cell line in the presence of 0.5 nM R1881 - cell viability counter screen (AID 1259242); further: nearly all actives have a fitted effect of over 45% in size
# In short: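 Counter screen for cytotoxicity run in the same wells as the AR antagonist reporter screen: MDA-kb2 cells were treated 16 hr with test compounds and 0.5 nM R1881, then live-cell protease activity was measured by fluorescence.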
# [18] = A CellTox Green Cytotoxicity Assay to monitor cytotoxicity in HEK293 cells - 16 hour (AID 1224888); further: nearly all actives have a fitted effect of over 35% in size
# In short: as §2
# [19] = molecular target: Androgen receptor (Homo sapiens) (UniProt P10275); assay: qHTS assay to identify small molecule antagonists of the androgen receptor (AR) signaling pathway using the MDA cell line in the presence of 0.5 nM R1881 (AID 1259243); further: nearly all actives have a fitted effect of over 50% in size
# In short: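 Luciferase luminescence is the read-out: compounds are tested for suppressing 0.5 nM R1881-driven MMTV reporter activity in MDA-kb2 cells after 16 hr at 37C.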
# [20] = qHTS assay to identify small molecule antagonists of the estrogen receptor alpha (ER-alpha) signaling pathway using the BG1 cell line in the presence of 0.1 nM 17-beta-estradiol - cell viability counter screen (AID 1259241); further: nearly all actives have a fitted effect of over 40% in size
# In short: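 Estradiol-stimulated (0.1 nM) VM7Luc4E2 cells exposed to compounds 22 hr; viability measured by fluorescence of cleaved CellTiter-Fluor substrate after 30 min.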
# Chain of Androgen receptor (Homo sapiens) (P10275 whole entry, looked up): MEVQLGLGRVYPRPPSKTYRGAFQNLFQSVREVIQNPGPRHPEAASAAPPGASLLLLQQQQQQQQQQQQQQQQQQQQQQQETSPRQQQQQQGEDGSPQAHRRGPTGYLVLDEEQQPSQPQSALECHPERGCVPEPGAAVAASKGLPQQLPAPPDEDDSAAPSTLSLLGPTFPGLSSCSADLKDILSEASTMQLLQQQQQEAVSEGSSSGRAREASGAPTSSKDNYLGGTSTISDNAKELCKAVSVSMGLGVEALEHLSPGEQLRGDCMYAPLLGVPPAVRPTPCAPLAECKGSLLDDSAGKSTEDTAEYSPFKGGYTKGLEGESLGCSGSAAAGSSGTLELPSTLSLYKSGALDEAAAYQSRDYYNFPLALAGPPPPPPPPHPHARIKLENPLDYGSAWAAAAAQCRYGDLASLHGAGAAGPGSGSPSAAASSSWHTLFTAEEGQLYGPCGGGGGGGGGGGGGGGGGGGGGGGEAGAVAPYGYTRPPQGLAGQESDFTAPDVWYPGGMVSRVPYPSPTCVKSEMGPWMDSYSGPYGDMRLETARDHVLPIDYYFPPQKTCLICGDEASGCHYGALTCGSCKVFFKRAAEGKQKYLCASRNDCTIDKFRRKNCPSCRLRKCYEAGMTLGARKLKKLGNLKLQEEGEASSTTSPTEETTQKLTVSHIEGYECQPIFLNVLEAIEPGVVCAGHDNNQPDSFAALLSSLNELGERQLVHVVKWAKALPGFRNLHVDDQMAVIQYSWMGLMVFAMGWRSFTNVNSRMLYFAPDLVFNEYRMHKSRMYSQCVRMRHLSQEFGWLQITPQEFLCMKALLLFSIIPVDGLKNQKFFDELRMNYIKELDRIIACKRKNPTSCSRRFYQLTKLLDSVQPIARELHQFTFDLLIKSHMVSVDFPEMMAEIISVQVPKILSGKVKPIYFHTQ
compound,measurement,setting,value
Cc1occc(=O)c1O,max response,[1],-7.52% and -0.505%
same,Potency,[2],inactive
same,Potency,[3],inactive
same,outcome,[4],inactive
same,Potency,[5],inactive
same,Potency,[6],inactive
same,Potency,[7],inactive
same,Potency,[8],inactive
same,outcome,[9],inactive
same,Potency,[10],inactive
same,outcome,[11],inactive
same,outcome,[12],inactive
same,Potency,[13],inactive
same,Potency,[14],inactive
same,Potency,[15],inactive
same,Potency,[16],inactive
same,outcome,[17],inactive
Cc1ccc2oc(=O)ccc2c1,max response,[1],-2.42% and -2.11%
same,Potency,[2],inactive
same,Potency,[3],inactive
same,outcome,[4],inactive
same,Potency,[5],inactive
same,Potency,[6],inactive
same,Potency,[7],inactive
same,Potency,[8],inactive
same,outcome,[9],inactive
same,Potency,[10],inactive
same,outcome,[11],inactive
same,outcome,[12],inactive
same,Potency,[13],inactive
same,Potency,[14],inactive
same,Potency,[15],inactive
same,Potency,[16],inactive
same,outcome,[17],inactive
CC1CCC(C(C)C)C(O)C1 (stereo not given),max response,[1],-2.01% and 1.75%
same,Potency,[2],inactive
same,Potency,[3],inactive
same,outcome,[4],inactive
same,Potency,[5],inactive
same,Potency,[6],inactive
same,Potency,[7],inactive
same,Potency,[8],inactive
same,outcome,[9],inactive
same,Potency,[10],inactive
same,outcome,[11],inactive
same,outcome,[12],inactive
same,Potency,[13],inactive
same,Potency,[14],inactive
same,outcome,[18],inactive
same,Potency,[15],inactive
same,Potency,[16],inactive
same,outcome,[17],inactive
same,Potency,[19],inactive
O=C(O)c1cc(=O)c2c(OCC(O)COc3cccc4oc(C(=O)O)cc(=O)c34)cccc2o1,max response,[1],0.302% and 1.24%
same,Potency,[2],inactive
same,Potency,[3],inactive
same,outcome,[4],inactive
same,Potency,[5],inactive
same,Potency,[6],inactive
same,Potency,[7],inactive
same,Potency,[8],inactive
same,outcome,[9],inactive
same,Potency,[10],inactive
same,outcome,[11],inactive
same,outcome,[12],inactive
same,Potency,[13],inactive
same,Potency,[14],inactive
same,Potency,[15],inactive
same,Potency,[16],inactive
same,outcome,[17],inactive
Cc1ccc(N(C)C)cc1,max response,[1],0.353% and -2.55%
same,Potency,[2],inactive
same,Potency,[3],inactive
same,outcome,[4],inactive
same,Potency,[5],inactive
same,Potency,[6],inactive
same,Potency,[7],inactive
same,Potency,[8],inactive
same,outcome,[9],inactive
same,Potency,[10],inactive
same,outcome,[11],inactive
same,outcome,[12],inactive
same,Potency,[13],inactive
same,Potency,[14],inactive
same,Potency,[15],inactive
same,Potency,[16],inactive
same,Potency,[20],inactive
same,outcome,[17],inactive
same,Potency,[19],inactive
O=C(O)c1ccccc1C(c1ccc(O)cc1)c1ccc(O)cc1,max response,[1],2.57% and 12.8%
same,Potency,[2],inactive
same,Potency,[3],inactive
same,outcome,[4],inactive
same,Potency,[5],inactive
same,Potency,[6],inactive
same,Potency,[7],inactive
same,Potency,[8],inactive
same,outcome,[9],inactive
same,Potency,[10],inactive
same,outcome,[11],inactive
same,outcome,[12],inactive
same,Potency,[13],inactive
same,Potency,[14],inactive
same,outcome,[18],inactive
same,Potency,[15],inactive
same,Potency,[16],inactive
same,outcome,[17],inactive
same,Potency,[19],inactive
O=P(OC(CCl)CCl)(OC(CCl)CCl)OC(CCl)CCl,Potency,[1],21.8 µM (active) and 49 µM (active)
same,Potency,[2],inactive
same,Potency,[3],inactive
same,outcome,[4],inactive
same,Potency,[5],inactive
same,Potency,[6],inactive
same,Potency,[7],inactive
same,Potency,[8],inactive
same,outcome,[9],inactive
same,Potency,[10],inactive
same,outcome,[11],inactive
same,outcome,[12],inactive
same,Potency,[13],24.4 µM (active)
same,outcome,[18],inactive
same,Potency,[15],inactive
same,Potency,[16],inactive
same,outcome,[17],inactive
O=C=NCCCCCCN=C=O,max response,[1],4.38%
same,Potency,[2],inactive
same,Potency,[3],inactive
same,outcome,[4],inactive
same,Potency,[5],inactive
same,Potency,[6],inactive
same,Potency,[7],inactive
same,Potency,[8],inactive
same,outcome,[9],inactive
same,Potency,[10],inactive
same,outcome,[11],inactive
same,outcome,[12],inactive
same,Potency,[13],inactive
same,Potency,[14],inactive
same,Potency,[15],inactive
same,Potency,[16],inactive
O=S(=O)(O)c1ccc2ccccc2c1,max response,[1],19.4% and -5.62%
same,Potency,[2],inactive
same,Potency,[3],inactive
same,Potency,[5],inactive
same,Potency,[6],inactive
same,Potency,[7],inactive
same,Potency,[8],inactive
same,outcome,[9],inactive
same,Potency,[10],inactive
same,outcome,[11],inactive
same,outcome,[12],inactive
same,Potency,[13],inactive
same,Potency,[14],inactive
same,outcome,[18],inactive
same,Potency,[15],inactive
same,Potency,[16],inactive
CCCCCCCC(=O)OC,max response,[1],-1.2% and 5.05%
same,Potency,[2],inactive
same,Potency,[3],inactive
same,outcome,[4],inactive
same,Potency,[5],inactive
same,Potency,[6],inactive
same,Potency,[7],inactive
same,Potency,[8],inactive
same,outcome,[9],inactive
same,Potency,[10],inactive
same,outcome,[11],inactive
same,outcome,[12],inactive
same,Potency,[13],inactive
same,Potency,[14],inactive
same,Potency,[15],inactive
same,Potency,[16],inactive
same,Potency,[20],inactive
same,outcome,[17],inactive
CCCCC(CC)CO (stereo not given),max response,[1],6.29% and 2.53%
same,Potency,[2],inactive
same,Potency,[3],inactive
same,Potency,[5],inactive
same,Potency,[6],inactive
same,Potency,[7],inactive
same,Potency,[8],inactive
same,outcome,[9],inactive
same,Potency,[10],inactive
same,outcome,[11],inactive
same,outcome,[12],inactive
same,Potency,[13],inactive
same,Potency,[14],inactive
same,outcome,[18],inactive
same,Potency,[15],inactive
same,Potency,[16],inactive
same,Potency,[20],inactive
Nc1cc([N+](=O)[O-])ccc1O,max response,[1],-21.5% and -15.3%
same,Potency,[2],inactive
same,Potency,[3],inactive
same,Potency,[5],inactive
same,Potency,[6],inactive
same,Potency,[7],inactive
same,Potency,[8],inactive
same,outcome,[9],inactive
same,Potency,[10],inactive
same,outcome,[11],inactive
same,outcome,[12],inactive
same,Potency,[13],inactive
same,Potency,[14],inactive
same,outcome,[18],inactive
same,Potency,[15],inactive
same,Potency,[16],inactive
same,Potency,[19],inactive
CCCCCCCCCCCCCCO,max response,[1],-1.67% and 1.72%
same,Potency,[2],inactive
same,Potency,[3],inactive
same,Potency,[5],inactive
same,Potency,[6],inactive
same,Potency,[7],inactive
same,Potency,[8],inactive
same,outcome,[9],inactive
same,Potency,[10],inactive
same,outcome,[11],inactive
same,outcome,[12],inactive
same,Potency,[13],inactive
same,Potency,[14],inactive
same,outcome,[18],inactive
same,Potency,[15],inactive
same,Potency,[16],inactive
same,Potency,[20],inactive
same,outcome,[17],inactive
C[C@H]1C[C@H]2[C@@H]3CCC4=CC(=O)C=C[C@]4(C)[C@@]3(F)[C@@H](O)C[C@]2(C)[C@@]1(O)C(=O)CO,max response,[1],-12.6% and 0.279%
same,Potency,[2],inactive
same,Potency,[3],inactive
same,Potency,[5],inactive
same,Potency,[6],inactive
same,Potency,[7],inactive
same,Potency,[8],inactive
same,outcome,[9],inactive
same,Potency,[10],inactive
same,outcome,[11],inactive
same,outcome,[12],inactive
same,Potency,[13],inactive
same,Potency,[14],inactive
same,outcome,[18],inactive
same,Potency,[15],7.76 µM (active)
same,Potency,[16],inactive
same,Potency,[20],inactive
same,outcome,[17],inactive
